GALR2 agonist: agonists of human galanin receptor 2 (GALR2); actives 0.48% (n = 140,000); GALR2-expressing cells, agonist activation read-out; activation, % (test concentration not listed); AID 803; in the data active = activation above about 5%, passing the limit was not always enough
Target sequence (O43603 whole entry, looked up): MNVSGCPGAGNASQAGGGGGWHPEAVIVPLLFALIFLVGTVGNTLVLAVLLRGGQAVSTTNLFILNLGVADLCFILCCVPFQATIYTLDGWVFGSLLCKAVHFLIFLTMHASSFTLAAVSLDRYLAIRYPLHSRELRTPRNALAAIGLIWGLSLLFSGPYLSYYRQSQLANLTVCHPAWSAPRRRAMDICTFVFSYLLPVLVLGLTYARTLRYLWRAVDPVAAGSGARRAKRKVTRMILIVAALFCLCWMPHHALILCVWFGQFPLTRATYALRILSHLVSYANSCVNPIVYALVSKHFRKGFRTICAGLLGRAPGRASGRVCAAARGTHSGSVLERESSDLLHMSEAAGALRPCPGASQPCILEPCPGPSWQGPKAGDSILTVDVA
MRP resist rev: MRP-mediated drug resistance reversal. differential viability (reversal), % at 10 µM. H69AR cells + 2 uM doxorubicin, CellTiter-Glo, 72 h. actives 0.04% (n = 85,000). AID 602;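 active = viability drop by adding the cancer drug above about 55%, with treated viability meeting a 40% cutoff, limit read from the data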;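 note: larger differential means the compound sensitizes cells more to doxorubicin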
MRP1 act: activates MRP-1. H69AR cells + doxorubicin, viability rescue, CellTiter-Glo. viability increase, % at 10 µM. actives 0.61% (n = 140,000). AID 799;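 active = viability gain under doxorubicin at or above a set limit, the compound median plus 3 SD, cut at about 4.7% in these data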;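 note: MRP-1 overexpressing cells given doxorubicin 25 µM after compound pretreatment; 18-22 h compound pretreatment then 72 h with doxorubicin before readout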
S1P2 antag: S1P2 (human) receptor antagonism; O95136; cell-based S1P2 antagonist assay, inhibition at 5 uM; inhibition, % at 5 µM; actives 0.21% (n = 97,000); AID 736; in the data active = inhibition above about 45%;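 note: CRE beta-lactamase reporter cells expressing human S1P2 stimulated with S1P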
Target sequence (O95136 whole entry, looked up): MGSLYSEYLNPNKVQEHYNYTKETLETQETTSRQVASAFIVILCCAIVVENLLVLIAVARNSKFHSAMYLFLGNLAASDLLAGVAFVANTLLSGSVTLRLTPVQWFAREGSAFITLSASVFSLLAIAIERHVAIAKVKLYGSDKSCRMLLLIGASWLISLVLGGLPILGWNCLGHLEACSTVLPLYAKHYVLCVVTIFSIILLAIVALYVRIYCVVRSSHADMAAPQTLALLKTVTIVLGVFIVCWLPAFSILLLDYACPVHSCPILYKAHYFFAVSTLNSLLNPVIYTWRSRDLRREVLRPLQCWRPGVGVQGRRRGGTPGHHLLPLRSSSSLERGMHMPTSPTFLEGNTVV
GALR2 antag: blocks the human galanin receptor 2. AID 828. O43603. inhibition, % at 4 µM. actives 0.39% (n = 140,000). GALR2-expressing cells, antagonist mode; in the data active = inhibition above about 27%;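 note: cells stimulated with galanin 1-16 at roughly its EC80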
S1P2 agonist: activates the human S1P2 receptor; O95136; S1P2-expressing cell line, agonist reporter read-out; activation, % at 4.5 µM; actives 0.46% (n = 97,000); AID 729; in the data active = activation above about 16%
GALR2 agon conf: GALR2 (human) agonism confirmed; shares compounds with GALR2 agonist; GALR2-expressing cells, agonist activation; activation, % at 5.6 µM; actives 10% (n = 460); AID 864; in the data active = activation above about 8.4%
BLA act counter: activates beta-lactamase reporter in GALR2 agonist counterscreen | activation, % at 5.6 µM | AID 865 | actives 10% (n = 460) | shares compounds with GALR2 agonist | CHO NFAT-bla reporter, beta-lactamase FRET activation;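 active = activation above the screen-wide mean activation plus 3 SD, cut at about 8% in these data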
Of the large screens only hits and unclear results are named; the others gave an inactive call (follow-up assays come after a bar, where shown). The list is not random: actives were taken first. Their share in the collection is about 1.8%.

C=CCc1c(C)nc(-c2ccccc2)nc1Nc1ccccc1O	none (no result: MRP resist rev, S1P2 antag, S1P2 agonist)
O=C(NC1CC1)C(=O)c1c(-c2ccccc2)[nH]c2ccccc12	none (no result: MRP resist rev, S1P2 antag, S1P2 agonist)
Cc1ccccc1NC(=O)CC(O)(C(F)(F)F)C(F)(F)F	none
O=C(Cn1cnc2c(cnn2-c2ccccc2)c1=O)N1CCOCC1	none (no result: S1P2 antag, S1P2 agonist)
CCN(CC)c1ccc2cc(-c3nc4ccccc4n3C)c(=O)oc2c1	S1P2 antag 69, GALR2 antag 43 | GALR2 agon conf inactive | BLA act counter inactive
O=S(=O)(Nc1ccc2c(c1)OCO2)c1ccccc1	GALR2 agonist 34 | GALR2 agon conf inactive | BLA act counter inactive
CCOc1ccc(-c2nc(C#N)c(N3CCN(C)CC3)o2)cc1	none
CCOC(=S)SCC(=O)Nc1nc(-c2ccccc2)cs1	none (no result: MRP resist rev, S1P2 antag, S1P2 agonist)
CCN(CC)S(=O)(=O)c1ccc(C)c(NC(=O)COc2ccc(Cl)cc2Br)c1	GALR2 agonist 10 (no result: MRP resist rev, S1P2 antag, S1P2 agonist) | GALR2 agon conf inactive | BLA act counter inactive
Cn1ncc(Cl)c1C(=O)N1CCCc2ccccc21	none (no result: MRP resist rev)
C=CCOC(=O)C1=C(C)N=C2SCCC(=O)N2C1c1cccs1 (stereo not drawn)	none
CC(C)(Oc1ccc(Cl)cc1)C(=O)NC1=NN(c2ccccc2)C(=O)C1	none (no result: MRP resist rev, S1P2 antag, S1P2 agonist)
CCCCn1c(NC(=O)c2ccccc2)c(C#N)c2nc3ccccc3nc21	GALR2 agonist 16 (no result: MRP resist rev) | GALR2 agon conf inactive | BLA act counter 14
COC(=O)c1ccccc1NC(=O)CCc1ccccc1	none (no result: MRP resist rev, S1P2 antag, S1P2 agonist)
CCCn1c(CC)nc([N+](=O)[O-])c1S(=O)(=O)c1ccccc1	none (no result: MRP resist rev)
Cc1ccccc1C(=O)Nc1nncs1	GALR2 agonist 26 | GALR2 agon conf inactive | BLA act counter inactive
Cc1scc(C(=O)Nc2ccon2)c1-c1ccccc1	none
CC(NC(=O)Nc1ccc(Cl)c(Cl)c1)C(c1ccccc1)N1CCOCC1 (stereo not drawn)	GALR2 agonist 8.7 (no result: MRP resist rev, S1P2 antag, S1P2 agonist) | GALR2 agon conf inactive | BLA act counter 25
CCNC(=S)N(Cc1ccc2c(c1)OCO2)C1CC(=O)N(c2ccc(F)cc2)C1=O (stereo not drawn)	none (no result: MRP resist rev) | GALR2 agon conf inactive | BLA act counter inactive
O=C(NCc1ccco1)c1cccc(F)c1	none (no result: MRP resist rev) | GALR2 agon conf inactive | BLA act counter inactive
CCOc1ccc(NC(=S)NC(=O)c2c(Cl)c(C)nn2C)c([N+](=O)[O-])c1	GALR2 agonist 8.6 (no result: MRP resist rev, S1P2 antag, S1P2 agonist) | GALR2 agon conf inactive | BLA act counter inactive
Cc1ccc2[nH]c(C(=O)O)c(-c3ccccc3)c2c1	none
CC(C)CCOC(=O)C1C(c2ccccc2)C(C(=O)O)C1c1ccccc1 (stereo not drawn)	none | GALR2 agon conf inactive | BLA act counter inactive
COc1cc(NC(=O)c2ccc(Cl)cc2Cl)ccc1-c1cc2ccccc2oc1=O	GALR2 agonist 13 (no result: MRP resist rev) | GALR2 agon conf inactive | BLA act counter inactive
CCOc1ccc(C2NC(=O)C(C#N)=C(S)N2c2ccc(OC)cc2)cc1OC (stereo not drawn)	none
[N-]=[N+]=CC(=O)CC(c1ccccc1)N1C(=O)c2ccccc2C1=O (stereo not drawn)	none
CCOC(=O)c1cc2nc(Nc3ccc(OC)cc3)sc2s1	none | GALR2 agon conf inactive | BLA act counter inactive
N=c1oc2ccccc2cc1-c1nc(-c2ccccc2)cs1	GALR2 agonist 20 (no result: MRP resist rev, S1P2 antag, S1P2 agonist) | GALR2 agon conf inactive | BLA act counter inactive
Cc1ccc(NC(=S)N2CCOCC2)cc1	none (no result: MRP resist rev, S1P2 antag, S1P2 agonist)
CN1C(=O)/C(=C/c2ccccc2OCc2cccc(F)c2)NC1=S	GALR2 agonist 146 (no result: MRP resist rev) | GALR2 agon conf inactive | BLA act counter inactive
Cn1c(=O)c2c(nc(SCc3cccnc3)n2Cc2ccccc2)n(C)c1=O	none (no result: MRP resist rev)
Cc1ccc(-n2nc(C(=O)NCc3ccc(C)o3)c3c4ccccc4n(C)c3c2=O)cc1	GALR2 agonist 14 | GALR2 agon conf inactive | BLA act counter inactive
CC(=O)NC1=C(N(C)C2CCS(=O)(=O)C2)C(=O)c2ccccc2C1=O (stereo not drawn)	GALR2 agonist 36 (no result: MRP resist rev, S1P2 antag, S1P2 agonist) | GALR2 agon conf inactive | BLA act counter inactive
CCOC(=O)c1c(C)n(C)c2ccc(OCC(O)CN3C(=O)c4ccccc4S3(=O)=O)cc12 (stereo not drawn)	none (no result: MRP resist rev) | GALR2 agon conf inactive | BLA act counter inactive
COc1ccc(-n2nc(C(=O)NCc3ccco3)c3c4ccccc4n(C)c3c2=O)cc1	none (no result: S1P2 antag, S1P2 agonist)
Oc1c(C=Nc2cccc3cccnc23)sc2ccccc12	none
COc1ccc(C2=NOC(C(=O)Nc3cc(Br)ccc3O)C2)cc1OC (stereo not drawn)	GALR2 agonist 21 | GALR2 agon conf inactive | BLA act counter inactive
Cc1cnc(NC(=O)c2sc3ccccc3c2Cl)s1	none (no result: MRP resist rev, S1P2 antag, S1P2 agonist)
CN(Cc1nc(-c2ccccn2)no1)S(=O)(=O)c1ccccc1	none (no result: MRP resist rev) | GALR2 agon conf inactive | BLA act counter inactive
O=C(O)C1C(c2ccccc2)C(C(=O)Oc2ccccc2)C1c1ccccc1 (stereo not drawn)	none
COc1ccc(NC(=O)c2ccccn2)cc1	none (no result: MRP resist rev)
COc1cc(C2NC(=O)C(C#N)=C(S)N2c2ccc(C)cc2)ccc1OC(C)C (stereo not drawn)	GALR2 agonist 91 | GALR2 agon conf inactive | BLA act counter inactive
CSc1nnc(-c2cc3c(s2)-c2ccccc2CC3)o1	none (no result: MRP resist rev)
COc1cc(-c2noc(CCCC(=O)NC3CCCCC3)n2)cc(OC)c1OC	GALR2 agonist 26 | GALR2 agon conf inactive | BLA act counter inactive
CCc1nnc(NC(=O)C(C)C)s1	none
O=C(Cc1sc(-c2ccccc2Cl)nc1-c1ccccc1)Nc1ccccc1	GALR2 agonist 26 | GALR2 agon conf inactive | BLA act counter inactive
CCOc1cc(/C=C2/C(=O)N(c3ccccc3)N=C2C)ccc1OC(=O)c1ccco1	GALR2 agonist 136 (no result: MRP resist rev) | GALR2 agon conf inactive | BLA act counter inactive
CC(=O)c1c(C)[nH]c(C(=O)Nc2nc(-c3ccc(-c4ccccc4)cc3)cs2)c1C	none (no result: MRP resist rev, S1P2 antag, S1P2 agonist)
CCOC(=O)/C(C#N)=C/c1ccc(OC)c(OC)c1	GALR2 agonist 16 | GALR2 agon conf inactive | BLA act counter inactive
CCOC(=S)SCC(=O)Nc1nc(-c2ccc(Br)cc2)cs1	GALR2 agonist 16 (no result: MRP resist rev, S1P2 antag, S1P2 agonist) | GALR2 agon conf inactive | BLA act counter inactive
CC(=O)NNC(=O)CCC(=O)Nc1ccccc1	GALR2 agonist 17 (no result: MRP resist rev) | GALR2 agon conf inactive | BLA act counter inactive
S=c1[nH]nc(-c2cc3c(s2)-c2ccccc2CC3)o1	none (no result: MRP resist rev) | GALR2 agon conf inactive | BLA act counter inactive
COc1ccc(C(=O)N2CCCc3ccccc32)cc1	none
Cc1ccc(/C=N/NC(=O)c2ccc(C(=O)N/N=C/c3ccc(C)s3)o2)s1	GALR2 agonist 30 (no result: MRP resist rev) | GALR2 agon conf inactive | BLA act counter 14
CCC(CC)C(=O)NCCc1ccc(S(N)(=O)=O)cc1	none | GALR2 agon conf inactive | BLA act counter inactive

Bioassay records (PubChem BioAssay)
